Screening results as filed in PubChem.
AMA1-RON2 inh: qHTS for Inhibitors of AMA1-RON; Towards Development of Antimalarial Drug Lead: Primary Screen; AlphaScreen AMA1-biotinylated RON2 peptide binding; 360,000 compounds, 0.2% hits; Plasmodium falciparum AMA1 (3D7) - RON2 peptide interaction; Potency, µM (highest dose often 58.2 µM), without a hit: at the top dose activity change, negative = inhibition, actives largely listed as inhibitors; AID 720542, 2013;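 also: 0% = vehicle wells and -100% = peptide control; nearly all actives have a fitted effect of over 45% in size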
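AMA1 (3D7) with his tag at 25 nM final met compounds first, then biotinylated RON2 peptide at 25 nM; detection used donor plus acceptor beads, 10 µg/mL apiece, read by AlphaScreen after 30 min at room temperature.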
AmpC inh detg: qHTS Inhibitors of AmpC Beta-Lactamase (assay with detergent). AID 485294, 2010. Potency, µM (top dose mostly 114 µM), for the others: top-dose activity change, negative = inhibition, actives largely listed as inhibitors. 370,000 compounds, 0.041% hits. AmpC hydrolysis of nitrocefin, absorbance 480 nm, 0.01% Triton;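 also: 0% = no-compound wells and -100% = no-enzyme wells; nearly all actives have a fitted effect of over 25% in size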
Target sequence (P00811 whole entry, looked up): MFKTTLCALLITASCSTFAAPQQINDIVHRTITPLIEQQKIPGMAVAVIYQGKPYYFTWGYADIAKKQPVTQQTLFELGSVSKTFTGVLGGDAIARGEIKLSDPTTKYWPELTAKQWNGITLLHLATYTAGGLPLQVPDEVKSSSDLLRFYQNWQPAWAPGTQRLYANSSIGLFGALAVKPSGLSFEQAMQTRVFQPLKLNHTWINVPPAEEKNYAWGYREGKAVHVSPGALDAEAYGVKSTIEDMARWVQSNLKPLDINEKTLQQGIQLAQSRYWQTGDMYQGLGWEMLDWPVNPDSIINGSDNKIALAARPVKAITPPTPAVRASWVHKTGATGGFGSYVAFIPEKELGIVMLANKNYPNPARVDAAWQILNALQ
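20 mM phosphate pH 7.0 + 0.01% (detergent screen) or 0.0001% Triton X-100; 5.3 nM AmpC reagent; cpd preinc 15 min RT; nitrocefin (800 uM stock) to start; A480 q20 s × 4 min; Activity was normalised to no-enzyme and no-compound control wells.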
AmpC no deterg: qHTS Inhibitors of AmpC Beta-Lactamase (assay without detergent). 330,000 compounds, 0.52% hits. Potency, µM (top dose mostly 57.1 µM), for inactives: at the top dose activity change, negative = inhibition, usual class: inhibitors. AID 485341, 2010. AmpC nitrocefin hydrolysis, absorbance 480 nm, 0.0001% Triton;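 also: plate controls were no compound for no effect and no enzyme for full effect; nearly all actives have a fitted effect of over 20% in size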
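AmpC (5.3 nM in the dispensed reagent) in 20 mM phosphate pH 7.0 with 0.01% (detergent screen) or 0.0001% Triton X-100 was preincubated with compounds for 15 min at room temperature. Nitrocefin was then added from an 800 uM solution, and hydrolysis was followed at 480 nm.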
VACV mCherry inh: qHTS for Stage-Specific Inhibitors of Vaccinia Orthopoxvirus: mCherry Reporter Primary qHTS. Vaccinia virus mCherry reporter infection, fluorescence. Potency, µM (series often up to 36.5 µM), without a hit: at the top dose activity change, negative = inhibition, usual class: inhibitors. 310,000 compounds, 0.63% hits. AID 720579, 2013; calls by dose curve; tested in A549 cells; also: % is scaled to controls: 0 for no effect and ±100 for the full control effect; nearly all actives have a fitted effect of over 35% in size
SARS PLpro yeast: qHTS of Yeast-based Assay for SARS-CoV PLP | S. cerevisiae expressing SARS-CoV PLpro, growth rescue | Potency, µM (top dose mostly 32.9 µM), for the others: at the highest dose activity, positive = growth rescue, most hits filed as activators | 330,000 compounds, 0.19% hits | AID 485353, 2010; calls by dose curve; also: 0% is about no effect; nearly all actives have a fitted effect of over 55% in size
Vaccinia Venus: qHTS for Stage-Specific Inhibitors of Vaccinia Orthopoxvirus: Venus Reporter Primary qHTS; 330,000 compounds, 0.46% hits; Potency, µM (series often up to 36.5 µM), for inactives: top-dose activity change, negative = inhibition, usual class: inhibitors; Vaccinia virus Venus reporter expression, fluorescence; calls by dose curve; tested in A549 cells; also: % is scaled to controls: 0 for no effect and ±100 for the full control effect; nearly all actives have a fitted effect of over 30% in size
* = called active by the depositor; [ ] = remark or other dose. Sampled rows, rich in hits. Any-hit rate of the full collection: about 1.3%. Unless noted, calls follow the shape of the dose curve; as a rule, active = well fitted curve in the direction sought with a large enough effect; inconclusive = small, poorly fitted or top-dose-only effect, or another doubt; inactive = no such curve, though single readings can be large; an effect the other way counts as inactive or inconclusive. Potency is read from the fitted curve at half-maximal effect.

`COC(=O)C1CCCCN1Cc1ccc2c(c1)CN(Cc1cnn(-c3ccccc3)c1)CCO2` (stereo not given) gave VACV mCherry inh -7% and Vaccinia Venus -6%.
Screening Cc1ccc(NS(=O)(=O)c2cc(C(=O)Nc3cccnc3)ccc2C)cc1 returned AMA1-RON2 inh -3%, AmpC inh detg 6%, AmpC no deterg 28µM*, VACV mCherry inh -4%, SARS PLpro yeast -5% and Vaccinia Venus -12%.
`COc1cccc(C2(CC(=O)N3CCCOc4c(cccc4OC)C3)CC(=O)N(C)C2=O)c1` (stereo not given) gave VACV mCherry inh inactive and Vaccinia Venus -12%.
Screening O=C(NC1CCC(n2cc(C(=O)NC3CC3)nn2)CC1)C(=O)c1ccccc1 (stereo not given) returned VACV mCherry inh -12% and Vaccinia Venus -8%.
For NC(Cc1ccc(Cl)cc1)c1csc(NC(=O)NCC2CCCCC2)n1 (stereo not given) the results were AMA1-RON2 inh 56%, VACV mCherry inh -4% and Vaccinia Venus 10µM*.
`CSc1nc(N(C)CCO)c2sc3nc(-c4ccco4)c4c(c3c2n1)CCC4` gave AMA1-RON2 inh 12µM*, AmpC inh detg -9%, AmpC no deterg 69% and SARS PLpro yeast 1%.
`COc1cccc(-c2nc(CS(=O)(=O)CC(=O)Nc3cccc(C)c3C)c(C)o2)c1` gave AMA1-RON2 inh -3%, AmpC inh detg inconclusive, AmpC no deterg 45µM*, VACV mCherry inh -16%, SARS PLpro yeast -13% and Vaccinia Venus inconclusive.
`COc1cc2nc(N3CCCC(O)C3)c(CNCc3ccccc3F)cc2c(OC)c1OC` (stereo not given) gave VACV mCherry inh -12% and Vaccinia Venus 7%.
For CCOC(=O)C1=CCN(S(=O)(=O)c2ccc(F)cc2)C1c1ccc(Cl)c(Cl)c1 (stereo not given) the results were AMA1-RON2 inh -1%, VACV mCherry inh 7.9µM* and Vaccinia Venus 13µM*.
`Cc1ccc(NS(=O)(=O)c2ccc(Cl)c(C(=O)Nc3ccccc3-c3nc4ccccc4[nH]3)c2)cc1C` gave AMA1-RON2 inh -11%[2.32 µM], AmpC inh detg -6%, AmpC no deterg -31%, VACV mCherry inh inconclusive, SARS PLpro yeast -10% and Vaccinia Venus 10µM*.
Screening CC(=O)NC(=S)Nc1ccc(NC(=S)NC(=O)/C=C/c2ccco2)cc1 returned AMA1-RON2 inh 7%, AmpC inh detg 0%, AmpC no deterg -51%, VACV mCherry inh inactive, SARS PLpro yeast 0% and Vaccinia Venus -7%.
`O=C(CNC(=O)/C(=C/c1ccccc1)NC(=O)c1ccc(Br)cc1)OCc1ccccc1` gave AMA1-RON2 inh -27%, AmpC inh detg -2%, AmpC no deterg 3.5µM*, VACV mCherry inh inconclusive, SARS PLpro yeast 8% and Vaccinia Venus -8%.
`CCN(C(=O)CSc1nc(-c2ccccc2)no1)c1cccc(C)c1` gave AmpC inh detg 7%, VACV mCherry inh 2.8µM* and Vaccinia Venus inconclusive.
`COc1cc(OC)c(OC)cc1/C=C1/Cc2ccccc2C1=O` gave AMA1-RON2 inh 0%, AmpC inh detg -1%, AmpC no deterg -15% and SARS PLpro yeast -3%.
Screening COC(=O)COc1ccc(S(=O)(=O)NCCC2=CCCCC2)cc1 returned AMA1-RON2 inh -5%, AmpC inh detg 3%, AmpC no deterg 0.14µM*, VACV mCherry inh inactive, SARS PLpro yeast -6% and Vaccinia Venus -9%.
Cc1cc(C)n(-c2cccc(C(=O)NCC3Cc4cccc(-c5cccnc5)c4O3)c2)n1 (stereo not given) was read as VACV mCherry inh inactive and Vaccinia Venus -24%.
Screening CCOC(=O)c1sc2nc(CSc3ccccc3)nc(N3CCC(C(N)=O)CC3)c2c1C returned AMA1-RON2 inh -4%, AmpC inh detg 1%, AmpC no deterg 121%, VACV mCherry inh 11µM*, SARS PLpro yeast -5% and Vaccinia Venus 10µM*.
For Cc1c(C(=O)N2CCN(S(=O)(=O)c3cccs3)CC2)oc2ccc(F)cc12 the results were AMA1-RON2 inh 13%, AmpC no deterg -14% and SARS PLpro yeast -2%.
For Cc1ccc(S(=O)(=O)c2nc(S(C)(=O)=O)sc2N(C)C)cc1 the results were AMA1-RON2 inh -5%, AmpC inh detg 7%, AmpC no deterg -8%, VACV mCherry inh -16%[1.46 µM], SARS PLpro yeast 3% and Vaccinia Venus 11µM*.
`[O-][n+]1c2ccccc2c2n1CCN=C2c1ccc(Cl)cc1` gave AMA1-RON2 inh -1%, AmpC inh detg -7%, AmpC no deterg -15%, VACV mCherry inh inconclusive, SARS PLpro yeast -1% and Vaccinia Venus -11%.
`CN(Cc1cc(Cl)cc(Cl)c1)CC(C(=O)c1ccccc1)c1ccccc1` (stereo not given) gave AMA1-RON2 inh -9%, VACV mCherry inh -18% and Vaccinia Venus -18%.
Screening c1ccc(CNc2ncnc3ccccc23)cc1 returned AMA1-RON2 inh 25%, AmpC inh detg -7%, AmpC no deterg -3%, VACV mCherry inh -8%, SARS PLpro yeast 1% and Vaccinia Venus inconclusive.
`O=C(c1ccc(Cl)cc1)c1c[nH]c(C(=O)NNc2cccc(Cl)n2)c1` gave AMA1-RON2 inh 77%, AmpC inh detg -1%, AmpC no deterg -30%, VACV mCherry inh inconclusive, SARS PLpro yeast 1% and Vaccinia Venus 11µM*.
Screening O=C(NNC(=O)c1cc2ccccc2cc1O)Nc1ccccc1F returned AMA1-RON2 inh 138%, AmpC inh detg -3%, AmpC no deterg 18µM* and SARS PLpro yeast 1%.
Screening C=CC(=O)Nc1ccc(Nc2nc(NC3CCC(N(C)C)CC3)nc3c2ncn3C(C)C)cc1 (stereo not given) returned AMA1-RON2 inh -17%, AmpC no deterg -8%, VACV mCherry inh inconclusive, SARS PLpro yeast 4% and Vaccinia Venus 1.1µM*.
`O=C1C(=Cc2ccncc2)CCCc2ccccc21` gave AMA1-RON2 inh -9%, VACV mCherry inh -1% and Vaccinia Venus -15%.
CC1(C)Nc2cccc3c(N=Nc4ccc(N=Nc5ccccc5)c5ccccc45)ccc(c23)N1 was read as VACV mCherry inh -12% and Vaccinia Venus -16%.
`O=C(Nc1ccc2oc(-c3ccncc3)nc2c1)c1ccccc1` gave AMA1-RON2 inh 5%, AmpC inh detg 3%, AmpC no deterg -17%, VACV mCherry inh inactive, SARS PLpro yeast 1% and Vaccinia Venus -6%.
